High-throughput results from PubChem.
TGFb inhibitor = inhibitors of TGF-b signaling; HepG2 CAGA-GFP TGF-b/SMAD3 reporter, GFP fluorescence, 18 h; TGF-beta stimulated, 500 pg/mL final; Potency, µM (series often up to 46.1 µM), inactives show at the top dose activity, negative = inhibition, hits mostly inhibitors; 1.2% of 410,000 active; AID 588855; also: % is scaled to controls: 0 for no effect and ±100 for the full control effect; nearly all actives have a fitted effect of over 65% in size
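Inhibition of TGF-beta-driven CAGA-GFP reporter expression in HEPG2 cells is measured by cellular GFP fluorescence after 18 h stimulation with 500 pg/mL recombinant TGF-beta in 1% FBS medium at 37 degrees C.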
HepG2 viability = kills HepG2 cells in TGF-b inhibitor counter-screen | HepG2 CAGA-GFP viability, ATP luminescence, 18 h | Potency, µM (series often up to 46.1 µM), without a hit: at the highest dose activity change, negative = cytotoxicity, actives largely listed as cytotoxic | 0.76% of 410,000 active | AID 588856
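CellTiter-Glo luminescence gave cytotoxicity after 18 hours at 37 degrees C. The cells were HepG2 CAGA-GFP in 1% FBS DMEM, stimulated with 500 pg/mL TGF-beta after compound addition. %Activity was normalised to no-cell wells (complete cell-killing) and DMSO (no toxicity), and curves were fitted and classified.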
HT1080NT lethal = kills 2HG-producing HT-1080-NT fibrosarcoma cells; AID 686970; Potency, µM (doses to about 46.1 µM), for the others: at the highest dose activity, negative = less viability, most hits filed as cytotoxic; HT-1080-NT fibrosarcoma viability, CellTiter-Glo ATP luminescence, 48 h; 1.6% of 360,000 active;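 also: NT is the 2HG producing partner of a matched IDH1 knockdown line; 0% = DMSO-treated cells and -100% = media-only wells without cells; nearly all actives have a fitted effect of over 55% in size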
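A 48-hour cytotoxicity screen used HT-1080-NT cells plated 2 hours before compound delivery. ATP-based CellTiter-Glo luminescence measured viability, normalized to DMSO and no-cell controls.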
HT1080 IDH1KD tx = kills HT-1080 cells with IDH1 knockdown; 2% of 360,000 active; HT-1080 IDH1 knockdown viability, ATP luminescence, 48 h; AID 686971; Potency, µM (highest dose often 46.1 µM), inactives show top-dose activity, negative = toxicity, most hits filed as cytotoxic;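 also: 0% = DMSO wells and -100% = cell-free medium wells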
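% activity derives from luminescence (CellTiter-Glo), normalised to DMSO and no-cell wells. HT-1080-IDH1KD cells, 750/well, had 48 h compound exposure at 37 °C.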
ATXN2 expr inh = inhibitors of ATXN2 expression | HEK-293 ATXN2-luciferase reporter, luminescence, 24 h | Potency, µM (titrated, usually from 57 µM), for the others: at the highest dose activity change, negative = inhibition, hits mostly inhibitors | 0.72% of 360,000 active | AID 1745845; also: % is scaled to controls: 0 for no effect and ±100 for the full control effect; nearly all actives have a fitted effect of over 55% in size
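qHTS (up to 57 uM final) was run with 24 h compound exposure of reporter cells at 37 °C. Each well was multiplexed: SteadyGlo luminescence measured ATXN2-luciferase expression after a fluorogenic Gly-Phe-AFC viability readout (25 uM final).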
ATXN viability = cell viability loss in ATXN counter-screen | S2 cells (HEK-293 line with an ATXN2-luciferase reporter) viability, CellTiter-Fluor protease fluorescence, 24 h | Potency, µM (series often up to 56.7 µM), usual class: cytotoxic | 0.49% of 400,000 active; also: nearly all actives have a fitted effect of over 40% in size
The depositor's hits bear a star; i = inactive; ? = inconclusive; . = no result given; [ ] = another dose, or the depositor's remark. Only some compounds are listed: those with a hit (about 3.9% of all), similar ones and a draw of the others. Calls follow the shape of the dose curve; as a rule, active = well fitted curve in the direction sought with a large enough effect; inconclusive = small, poorly fitted or top-dose-only effect, or another doubt; inactive = no such curve, though single readings can be large; an effect the other way counts as inactive or inconclusive. Potency is read from the fitted curve at half-maximal effect.

SMILES	TGFb inhibitor	HepG2 viability	HT1080NT lethal	HT1080 IDH1KD tx	ATXN2 expr inh	ATXN viability
COc1cc2c(NC3CCN(C)CC3)nc(N3CCCN(C)CC3)nc2cc1OCC1CCCCN1 (configuration not stated)	11.2µM*	-11.3%	.	.	.	.
CC(=O)c1cccc(Nc2c3c(nc4ccccc24)CCC3)c1	?	-28.2%	5.8µM*	2.59µM*	?	?
COc1ccc(N2CCN(c3nc(NCCc4ccc(OC)c(OC)c4)nc(OC)n3)CC2)cc1	?	-71.8%	?	?	28.2µM*	?
O=C(C[n+]1ccnc2ccccc21)c1ccc(Cl)cc1	-29.8%	-12.1%	.	.	.	.
CC(C)c1ccc(C2C3=C(CC(C)(C)CC3=O)NC3=C2C(=O)c2ccccc23)cc1 (configuration not stated)	?	-10.1%	?	?	?	14.1µM*
O=C(c1cc(COc2ccc3ncccc3c2)on1)N1CCCCCC1	-24.8%	-19.3%	3.66µM*	?	-4.6%[11.3 µM]	i
CC(C)n1cc(/C=C/c2cc[n+](C)cc2)c2ccccc21	157.9%	-12.7%	?	9.2µM*	?	i
CCCCCCCCCCn1c2c(c(=N)c3c1CCC3)CCC2	12.6µM*	-97.1%	1.03µM*	?	?	?
CCn1c2ccccc2c2cc(NC(=O)COC(=O)Cc3cn4ccsc4n3)ccc21	?	1.4%	-6.6%	-4.5%	28.2µM*	i
CCOC(=O)Cn1c(=N)n(CCOc2ccc(OC)cc2)c2ccccc21	0.4%	-5.6%	0.5%	9.7%	0.2%	i
CCOc1ccccc1C(=O)N1CC(=O)Nc2ccc(Cl)cc2C1c1ccccc1 (configuration not stated)	-2.5%	-22.2%	.	.	-8.2%	i
Cc1ccc(Cn2c(=N)n(CC(=O)c3ccc([N+](=O)[O-])cc3)c3ccccc32)cc1	-22.5%	-25.3%	-3.2%	-13.5%	20µM*	.
Cc1cccc(CNC(=O)c2cnn(-c3nccc(-c4cc5ccccc5o4)n3)c2C2CC2)n1	.	.	.	.	.	i
Cc1ccccc1OCCSc1nc2ccc(NC(=O)c3cccc(F)c3)cc2s1	?	-76.1%	.	.	-10.4%	?
COc1ccc2c(c1)N(C)/C(=C/c1cccc[n+]1C)S2	-17.4%	-37.2%	?	13µM*	?	?
COc1ccc(C2CC(=O)N3C(=C2C#N)SCC3(O)c2ccccc2)cc1 (configuration not stated)	-8.8%	-14.4%	-13.8%	?	42.0%	i
Cc1ccc(-c2csc(NC(=S)NC(=O)/C=C/c3ccco3)n2)cc1	-0.9%	2.3%	7.08µM*	7.94µM*	-17.1%	i
CC(C)c1ccc(/C=N/NC(=O)CN(c2cccc(Cl)c2Cl)S(C)(=O)=O)cc1	?	-104.4%	18.4µM*	20.6µM*	?	?
COC(=O)CCC(=O)Nc1sc(C)c(C)c1C(N)=O	-14.4%	12.3%	25.8%	20.5%	9.1%	i
O=C(NNc1nc(-c2ccccc2)cs1)c1ccccc1	-38.4%	-30.4%	-10.5%	-26.5%	-31.5%	i
c1ccc(COc2cccc(-c3cc4nc(NCc5cccs5)ccn4n3)c2)cc1	?	-26.3%	?	7.31µM*	-4.6%	i
COc1ccc(NC(=O)c2c(C)oc3ccc(O)c(CN4CCCCCC4)c23)cc1	-25.5%	-39.5%	.	.	-29.0%	i
CCOC(=O)N1CCc2c(sc(NCc3sccc3C)c2C(=O)Nc2ccc(OC)cc2OC)C1	-29.6%	-2.0%	.	.	14.1µM*	i
COc1cc2cc(CNc3ccc(C)cc3)c(=O)n(CC(=O)Nc3ccc(F)cc3F)c2cc1OC	-24.2%	-1.8%	.	.	.	.
Cn1cc(CNC(=O)c2cc(COc3ccc4c(c3)CCCC4)on2)cn1	0.0%	-26.5%	2.4%	0.4%	1.3%	?
SMILES	TGFb inhibitor	HepG2 viability	HT1080NT lethal	HT1080 IDH1KD tx	ATXN2 expr inh	ATXN viability
CCN(CC)CCNC(=O)c1ccc(N2CCCCC2)c(NS(=O)(=O)c2ccc(C)cc2)c1	-5.6%	-59.1%	?	?	?	?
CC(=O)Nc1ccc(S(=O)(=O)O)c2cc(S(=O)(=O)O)c(N=Nc3ccc(N=Nc4ccc(S(=O)(=O)O)cc4)c4ccc(S(=O)(=O)O)cc34)c(O)c12	-5.7%	-25.8%	.	.	.	.
Oc1ccc(C[C@@H](CN2CCC[C@@H]2CN2C(=S)NC[C@@H]2Cc2ccccc2)N2C[C@H](Cc3ccccc3)N(CCc3ccccc3)C2=S)cc1	-6.4%	-51.4%	-16.2%	-4.4%	-12.4%	?
O=[N+]([O-])c1ccc(O)c(C2=NNC(c3ccccc3F)C2)c1 (configuration not stated)	12.6µM*	-37.9%	20.6µM*	?	?	i
Cc1ccc(O)c(-c2n[nH]c3c2C(c2ccccc2F)N(Cc2ccco2)C3=O)c1 (configuration not stated)	?	11.2µM*	.	.	?	.
O=C(CN1C(=O)COc2ccc(S(=O)(=O)NC3CCCC3)cc21)Nc1ccc(Cl)cc1F	?	15.8µM*	.	.	-1.9%	i
O=S(=O)(c1ccc(F)cc1)N(CCO)CC(O)Cn1c2ccccc2c2ccccc21 (configuration not stated)	?	-67.3%	?	17.8µM*	-22.3%	i
O=C(NN=C1CCCC1)c1n[nH]c2c1CCC2	-14.8%	-6.6%	2.59µM*	3.66µM*	43.1%	i
Cc1ccc(N(CC(=O)NCCc2ccc(F)cc2)S(=O)(=O)c2ccc(Cl)c([N+](=O)[O-])c2)c(C)c1	?	11.2µM*	?	20.6µM*	?	?
CCN(CC)S(=O)(=O)c1cccc(C(=O)OCC(=O)Nc2ccc3c(c2)c2ccccc2n3CC)c1	-17.2%	1.9%	-2.3%	-6.9%	0.0%	i
CC(=O)N1c2c(cc(Br)cc2S(=O)(=O)Nc2ccc(OC(F)(F)F)cc2)CC1C (configuration not stated)	?	-5.3%	.	.	?	i
Cc1ccc(-c2nc(=Nc3c(C)cc(C)cc3C)sn2-c2ccccc2)cc1	5.62µM*	-29.1%	.	.	.	.
CCOC(=O)c1c(S(=O)(=O)N2CCC(C(=O)N3CCN(c4cccc(C)c4C)CC3)CC2)c(C)n(C)c1C	?	-13.8%	.	.	?	?
COC(=O)/C(=C\Nc1ccc(OC)cc1)NC(=O)c1ccc(Cl)cc1Cl	-5.9%	3.3%	-3.8%	-19.9%	2.4%	i
CCc1ccc(-c2[nH]nc3nc(-c4ccc(OC)cc4)cc(C(=O)NCCc4ccc(OC)c(OC)c4)c23)cc1	10µM*	-61.8%	.	.	?	i
